Measured values from PubChem BioAssay AID493065 (National Center for Advancing Translational Sciences (NCATS), 2011).
The other results are listed elsewhere or left out. Records with an inconclusive call do not appear. A number with no mark means an inactive call. Calls follow the shape of the dose curve; as a rule, active = well fitted activation curve with a large enough effect; inconclusive = small, poorly fitted or top-dose-only effect; inactive = flat fitted curve, though single readings scatter.

Experiment: Parental Cell Counter Screen Assay for Epigenetic Modulators: Hit Validation
Conditions: mouse c127i parental cells, 30 h, stronger effect = higher value, concentration not given here
From the text: NIH Molecular Libraries Screening Centers Network [MLSCN] NIH Chemical Genomics Center [NCGC] MLSCN Grant: 1 X01 MH079860-01 Assay Provider: Elisabeth D. Martinez, University of Texas SW Medical Center NCGC Assay Overview: This assay is a counter screen for the Locus Derepression (LDR) assay (PubChem AID 1865). The LDR assay detects the derepression of a GFP reporter that is stably integrated in a region of the genome of murine c127i mammary cells that is presumably silenced. Compounds that cause derepression of the locus to express GFP are identified by enumerating GFP positive cells using a laser-scanning microplate cytometer. […] Compounds active in the parental c127i cells are likely fluorescent.
NCGC Assay Protocol Summary: Three hundred cells in 5 uL per well were dispensed into black, clear-bottom 1536-well plates. Twenty-three nL compound was transferred to the assay plate and cells were incubated 30 hours at 37 C. Medium was removed, cells were washed two times with PBS, and fluorescent cells were enumerated as objects between the sizes of 20 to 120 um width and depth using a laser-scanning microplate imager (Acumen Explorer Ex3, TTP Labtech). For further details, see Johnson, RL, Huang, W, Jadhav, A, Austin, CP, Inglese, J, Martinez, ED (2008). A quantitative high-throughput screen identifies potential epigenetic modulators of gene expression. Anal Biochem 375: 237-48.

## O=C1NC(=O)N(CCc2ccc(F)cc2)C(=O)/C1=C/C=C/c1ccccc1
  fluorescent cell count: 3%
